# Laboratory results as given in PubChem BioAssay AID1671190 (National Center for Advancing Translational Sciences (NCATS), 2021).
# Among all 580,000 compounds or so, about 6,100 (1.1%) were called active. Where a call stands in place of a potency, no number is given. Roughly 15% stayed inconclusive and do not appear here. Calls follow the shape of the dose curve; as a rule, active = well fitted inhibition curve with a large enough effect; inconclusive = small, poorly fitted or top-dose-only effect, or another doubt; inactive = no such curve, though single readings can be large or run the other way. This excerpt belongs to a sample that is enriched for actives.
# Biological target: Polyunsaturated fatty acid lipoxygenase ALOX12 (Homo sapiens) (UniProt P18054)
# Test: Primary qHTS assay for inhibitors of human arachidonate 12S-lipoxygenase (ALOX12): Round 2
# Conditions: purified 12hLO, xylenol orange hydroperoxide absorbance; series mostly up to 108 µM
# Description: Assay Provider: Theodore R. Holman Ph.D. University of California, Santa Cruz, California Human lipoxygenase 12hLO is a member of the closely related lipoxygenase family of enzymes which catalyze the site-specific oxidation of arachidonic acid to various hormone precursor molecules and as such is a candidate for drug development in a variety of disease areas, such as cancer and inflammation. Inhibition of 12hLO activity was screened by utilizing arachidonic acid as a substrate. The extent of hydroperoxide product formation was measured by a secondary chromogenic reaction in which xylenol orange (XO, Sigma-Aldrich, cat. number 39,818-7) reacts with the ferric ions produced from the reaction between the hydroperoxide and ferrous ions. The Fe (III)-XO complex is characterized with red-shifted absorbance at 560 nm. A purified preparation of human 12hLO was supplied by Dr. Holman laboratory, University of California, Santa Cruz.
# PROTOCOL TABLE SEQUENCE No. (e.g., 1, 2, 3, etc.); […] (e.g., Cells, Incubation, Reagent, etc.); VALUE; DESCRIPTION 1; Enzyme; 3 uL; 150 nM 12hLO enzyme solution dispensed in 1536-well Greiner black, clear bottom plates. 2; Compound; 23 nL; compounds and controls were added. 3; Incubate; 15 min; room temperature. 4; Substrate; 1 uL; 40 uM arachidonic acid (final concentration). 5; Incubate; 30 min; room temperature. 6; Reagent; 4 uL; Fe-XO solution was added to each well. 7; Incubation; 30 min; room temperature 8; Detector; absorbance; Read 1 at 405 nm absorbance using ViewLux (Perkin-Elmer) CCD imager. 9; Detector; absorbance; Read 2 at 573 nm absorbance using ViewLux (Perkin-Elmer) CCD imager. NOTES (numbers refer to sequence above) 1; 150 nM 12hLO (final concentration) in buffer solution (25 mM Hepes, 0.01% Triton X-100, pH 7.0) was dispensed in columns 1, 2, 5-48. Column 1 is neutral (100% activity). Buffer only was dispensed in columns 3 and 4 as no enzyme negative controls. The plates were covered with metal lids with gas-exchange holes. 2; Compounds were pin transferred via a Kalypsys Pin Tool (Wako USA) in column 5-48. Control compound was transferred in column 2, titration of nordihydroguaiaretic acid (NDGA, Sigma-Aldrich, N5023) with top concentration of 20 mM in DMSO then 1:3 dilution in duplicate. Dilution factor of 23 nL into 4 uL final assay volume. 3; Covered assay plates were incubated for 15 min at room temperature. 4; Substrate was added to start the reaction; 40 uM arachidonic acid (Sigma-Aldrich, St. Louis, MO) was dispensed throughout the plate. 6; Chromogenic detection reagent solution (divalent iron/xylenol orange, Fe-XO) was added to each well: 200 uM xylenol orange, 300 uM ferrous ammonium sulfate prepared freshly in 50 mM sulfuric acid. 8, 9; Two absorbance readouts were obtained at 405 nm and at 573 nm using a ViewLux high-throughput CCD plate imager (Perkin-Elmer). The 573 to 405 (Read 2 / Read 1) absorbance ratio was used to compute reaction progress.
# Potency is read from the fitted curve at half-maximal effect.
# Chain of Polyunsaturated fatty acid lipoxygenase ALOX12 (Homo sapiens) (P18054 whole entry, looked up): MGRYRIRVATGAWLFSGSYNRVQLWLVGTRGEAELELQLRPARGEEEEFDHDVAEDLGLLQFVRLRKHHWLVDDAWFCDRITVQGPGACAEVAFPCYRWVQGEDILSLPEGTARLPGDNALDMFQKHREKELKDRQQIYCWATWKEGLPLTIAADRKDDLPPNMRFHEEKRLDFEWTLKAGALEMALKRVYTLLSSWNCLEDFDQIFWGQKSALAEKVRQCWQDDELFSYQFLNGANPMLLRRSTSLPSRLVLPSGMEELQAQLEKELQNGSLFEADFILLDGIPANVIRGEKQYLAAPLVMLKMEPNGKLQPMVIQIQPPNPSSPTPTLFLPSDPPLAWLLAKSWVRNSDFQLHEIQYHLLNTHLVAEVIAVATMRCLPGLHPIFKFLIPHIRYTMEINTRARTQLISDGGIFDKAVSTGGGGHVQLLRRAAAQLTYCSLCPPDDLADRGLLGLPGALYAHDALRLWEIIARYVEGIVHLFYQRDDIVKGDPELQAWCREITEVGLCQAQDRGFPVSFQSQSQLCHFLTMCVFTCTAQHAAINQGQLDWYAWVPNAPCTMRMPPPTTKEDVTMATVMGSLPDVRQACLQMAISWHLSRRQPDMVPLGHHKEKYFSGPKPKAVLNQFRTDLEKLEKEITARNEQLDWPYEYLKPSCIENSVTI
row,Compound,Potency
1,O=C(C[C@@H]1CCNC[C@@H]1Cc1cc(-c2ccc(F)cc2)on1)NCCN1CCOCC1,inactive
2,CCc1ccc(NC2Nc3cc(C)nn3S2)cc1 (configuration not stated),25.1 µM (active)
3,CN1CCC(CNC(=O)CCc2c[nH]c3ccccc23)CC1,inactive
4,CC1(C)C2CC[C@]3(C)C(CC=C4[C@@H]5C[C@@](C)(CO)CC[C@]5(C(=O)O)CC[C@]43C)[C@@]2(C)CC[C@@H]1O (some centres not stated),inactive
5,CN(C)S(=O)(=O)c1cccc(-c2nn(-c3ccccc3)cc2/C=C2\SC(=S)N(CC(=O)O)C2=O)c1,39.8 µM (active)
6,COc1ccc(C(=O)OCc2ccc(Br)cc2)c(OC)c1,inactive
7,COc1ccccc1-c1cc(NC(C)=O)c2ncc(-c3ccc(F)cc3)n2c1,44.7 µM (active)
8,CCOc1ccccc1NC(=O)C1CCN(S(=O)(=O)c2c(C)nn(C)c2C)CC1,inactive
9,O=CN1CCN(C(=O)CCC(=O)O)CC1,inactive
10,Cc1ccc(NC(=O)CCC2CCCC2)c(C)c1,inactive
11,Cc1cccc(CN2CCN(C3CN(Cc4cn(Cc5ccccc5F)nn4)S(=O)(=O)C3)CC2)c1 (configuration not stated),inactive
12,Cn1cc(CN2CCOC[C@H](Oc3ccc(S(C)(=O)=O)cc3)C2)c2ccccc21,inactive
13,C[C@@H](NC(=O)COc1ccccc1)c1c(-c2ccc(F)cc2)noc1C(=O)O,inactive
14,Cc1cccc(NC(=O)N2CCCCCC2)c1C,inactive
15,CC(=O)C(=Cc1ccc(-c2cccc([N+](=O)[O-])c2)o1)C(C)=O,0.631 µM (active)
16,Cc1cc(Cl)ccc1NC(=S)NCCCN1CCCC1=O,inactive
17,Cc1c(NC(=S)NC(=O)CCc2ccccc2)c(=O)n(-c2ccccc2)n1C,inactive
18,CCCn1c(SCC(=O)N2CCc3ccccc32)nnc1-c1ccncc1,inactive
19,CC(C)NC(=O)NC(=O)Cn1cnc2c1c(=O)n(C)c(=O)n2C,inactive
20,c1ccc(C(=NNc2nc3ccccc3s2)c2ccccn2)cc1,44.7 µM (active)
21,COc1ccc(-c2cn(-c3ccc(C)cc3)c(=O)n2CC(=O)Nc2ccc(OC)c(OC)c2)cc1,inactive
22,O=c1cc(-c2ccccc2)n2c(SCc3ccccc3)nnc2[nH]1,inactive
23,CC(=O)c1c(N2CCOCC2)nc(=S)n(Cc2ccccc2)c1C,inactive
24,CCCCc1noc(CSc2cc(C(N)=O)c3ccccc3n2)n1,inactive
25,Cc1c(S(=O)(=O)N2CCCC2c2cccc(F)c2)cnn1C(F)F (configuration not stated),inactive
26,CC(C)CCNC(=O)COC(=O)c1cc(-c2ccco2)nc2ccccc12,6.31 µM (active)

row,Compound,Potency
1,Cc1ccc(-n2ncc3c(NNC(=O)C4CCCCC4)ncnc32)cc1,inactive
2,O=C(c1ccco1)N1CCC2(CC1)CC(N(Cc1ccccc1)C1CC1)CCO2 (configuration not stated),inactive
3,O=C(OCC(=O)N1CCOCC1)c1ccc2ccccc2c1,inactive
4,Cc1ccc(Cl)c(OC(C)C(=O)NN)c1 (configuration not stated),inactive
5,COc1cccc(C(=O)Nc2ccc3oc(C)nc3c2)c1,inactive
6,C/C(=N\NC(=O)NC1CCCCC1)c1ccc(OC(F)F)cc1OC(F)F,inactive
7,C=C(Br)CNCc1ccccc1,inactive
8,CC(C)C(=O)N1CCC2(CC1)OC(=O)N(Cc1ccccc1F)C2(C)c1ccccc1 (configuration not stated),inactive
9,CCC(CC)C(=O)Nc1cccc(C(=O)N2CCCC2)c1,inactive
10,C/C(=N\NC(=O)CNC(=O)C(c1ccccc1)c1ccccc1)c1ccc(C)cc1,inactive
11,CC1CCN(c2nc3ccccc3nc2C(C#N)S(=O)(=O)c2cccc(Cl)c2)CC1 (configuration not stated),11.2 µM (active)
12,Cc1ccccc1C(=O)Nc1ccc2c(c1)nc(CCn1ccccc1=O)n2C,inactive
13,COc1cc(Br)c(/C=C(/C#N)C(=O)c2ccccc2)cc1O,10 µM (active)
14,CC(NC(=O)CSc1ccc(F)c(F)c1)c1nc2ccccc2[nH]1 (configuration not stated),inactive
15,Nc1nc2c(s1)C(c1ccccc1)CC(=O)N2 (configuration not stated),22.4 µM (active)
16,Cc1cc(C)cc(S(=O)(=O)n2cc3c(=O)n(C)c(=O)n(C)c3n2)c1,inactive
17,COc1ccc2nc(SC3CC(=O)N(c4ccc(F)cc4)C3=O)nc(C)c2c1 (configuration not stated),inactive
18,Cc1ccc(Nc2nnc(SCC(=O)c3ccc(Cl)s3)s2)cc1C,inactive
19,COc1ccc(C(=O)NCc2nnc3cc(-c4nc(C)no4)ccn23)cc1,inactive
20,CCOc1ccc(CNS(=O)(=O)c2ccc(-c3ccc(=O)[nH]n3)o2)cc1,inactive
21,O=C(Nc1nc(-c2ccco2)c(-c2ccco2)s1)c1ccco1,31.6 µM (active)
22,CN(C)[C@H]1CCCCN(C(=O)CC2CCN(Cc3ccccc3)CC2)C1,inactive
23,CCOC(=O)c1c(C)c(CCC(=O)NCCN2CCOCC2)c(C)n1C,inactive
24,O=C(NCCc1ccccn1)c1nc(Cn2cc([N+](=O)[O-])cn2)no1,inactive
25,COC(=O)C1=C(C)N(Cc2ccccc2C(F)(F)F)C(=NCc2ccc(OC)cc2)NC1c1cccc(C(F)(F)F)c1 (configuration not stated),inactive
26,Cc1ccc(C)c(C(C)NC(=S)NCc2ccc(Cl)cc2)c1 (configuration not stated),31.6 µM (active)
